Consider 27 compounds from PubChem BioAssay AID624034 (National Center for Advancing Translational Sciences (NCATS), 2012).

Inconclusive results are not listed. Active and inactive are the calls of the source. Calls follow the shape of the dose curve; as a rule, active = well fitted inhibition curve with a large enough effect; inconclusive = small, poorly fitted or top-dose-only effect; inactive = flat fitted curve, though single readings scatter.

Chain of Dual specificity protein kinase CLK4 (Homo sapiens) (Q9HAZ1 whole entry, looked up, canonical isoform): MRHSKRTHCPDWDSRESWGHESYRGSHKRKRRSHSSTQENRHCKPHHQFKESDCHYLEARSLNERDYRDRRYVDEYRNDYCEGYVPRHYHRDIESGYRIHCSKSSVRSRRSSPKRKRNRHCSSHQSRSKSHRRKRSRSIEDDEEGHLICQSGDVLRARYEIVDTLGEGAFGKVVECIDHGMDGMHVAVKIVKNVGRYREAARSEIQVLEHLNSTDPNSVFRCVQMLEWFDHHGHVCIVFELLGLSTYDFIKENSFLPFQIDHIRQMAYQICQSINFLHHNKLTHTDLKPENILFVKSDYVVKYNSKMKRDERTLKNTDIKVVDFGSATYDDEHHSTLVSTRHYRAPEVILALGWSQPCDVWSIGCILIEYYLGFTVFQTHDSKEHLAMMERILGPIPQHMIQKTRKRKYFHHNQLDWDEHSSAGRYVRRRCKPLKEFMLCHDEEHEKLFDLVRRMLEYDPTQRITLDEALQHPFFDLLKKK

The assay has as its target Dual specificity protein kinase CLK4 (Homo sapiens) (UniProt Q9HAZ1). In words: Reaction Biology data for inhibitors of CLK4: Probe SAR. As to conditions: Reaction Biology CLK4 kinase assay, 10 uM ATP; series mostly up to 10 µM; activity change, negative = inhibition: at the top concentration. An excerpt: Alternative splicing of pre-mRNAs plays a major role in the regulation of eukaryotic gene expression. Alternative splicing is now thought to be one of the primary reasons for the complexity of higher organisms leading to an average of three protein isoforms per gene. Aberrant splicing can lead to a number of diseases and is known to play a role in rare genetic diseases such as progeria syndrome. Hutchinson-Gilford Progeria Syndrome (HGPS) is a pediatric premature aging disease caused by a spontaneous mutation in the lamin A/C (LMNA) gene due to a single point mutation in the lamin A gene effecting 1 in 4 million people. To identify both specific splicing modulators of the lamin A gene as well as general splicing modulators, a cell-based HTS assay was developed using a minigene reporter system (AIDs, 1459 & 1487). […] This AID summarizes the characterization of lead compounds in Clk4. NIH Molecular Libraries Probe Production Centers Network [MLPCN] NIH Chemical Genomics Center [NCGC] MLPCN Grant: MH084827 Assay Submitter (PI): Tom Misteli
Compound IC50s were determined at Reaction Biology (http://www.reactionbiology.com) with ten concentration points starting at 10 uM in the assay using a 3-fold dilution series. The control compound staurosporine was also tested in the 10-dose IC50 mode with the same 3-fold serial dilution, again starting at 10 uM. All kinase reactions were performed using 10 uM ATP in the assay. 100% activity was taken from kinase reactions with DMSO alone (the vehicle used for compound stock solutions).
Consider `Brc1ccc(CNc2nccc(-c3ccc4c(c3)OCO4)n2)cc1Br`, for which the Potency was 17.7 nM (active).

Consider `FC(F)(F)c1cc(Br)cc(Nc2nccc(-c3ccc4c(c3)OCO4)n2)c1`, for which the Potency was 85.5 nM (active).

As for `Cc1nc(CNc2ncnc3ccc(-c4ccc5c(c4)OCO5)cc23)cs1`, the Potency is 25 nM (active).

Turning to `Cc1nc(CN(C)c2ncnc3ccc(-c4ccc5c(c4)OCO5)cc23)cs1`, the Potency was 15.9 nM (active).

For the compound `COc1ccc(-c2ccnc(NCc3ccc(Cl)c(Cl)c3)n2)cc1OC`, the “activity change, negative = inhibition” value was -40.9% (inactive).

Take `c1cc(-c2ccc3c(c2)OCO3)nc(Nc2ccc3c(c2)OCO3)n1`: the Potency is 74.8 nM (active).

Consider `COc1ccc(-c2ccnc(NCc3ccc(Cl)c(Cl)c3)n2)cc1`, for which the Potency was 91.7 nM (active).

`Clc1ccc(CNc2nccc(-c3ccc4c(c3)OCCO4)n2)cc1Cl`: the Potency was 13.1 nM (active).

As to `c1nc(NCC2CCCO2)c2cc(-c3ccc4c(c3)OCO4)ccc2n1` (configuration not stated), the Potency is 50.1 nM (active).

Take `Cc1c(-c2ccnc(NCc3cccnc3)n2)sc(=O)n1C`: the Potency was 87.8 nM (active).

Regarding `COc1cccc(-c2ccnc(NCc3ccc(Cl)c(Cl)c3)n2)c1`, the Potency was 3860 nM (active).

Consider `Cc1c(-c2ccnc(NCc3ccc(Cl)cc3)n2)sc(=O)n1C`, for which the Potency was 273 nM (active).

Consider `Cc1nc(CN(C)c2ncnc3ccc(-c4ccc5[nH]ncc5c4)cc23)cs1`, for which the Potency is 37.7 nM (active).

As to `c1cncc(CNc2ccnc(-c3ccc4[nH]ncc4c3)n2)c1`, the Potency was 574 nM (active).

As to `c1cncc(CNc2nccc(-c3ccc4c(c3)OCO4)n2)c1`, the Potency was 15.9 nM (active).

With `O=[N+]([O-])c1cc(Nc2nccc(-c3ccc4c(c3)OCO4)n2)cc(C(F)(F)F)c1`, the Potency is 23.1 nM (active).

With `COc1ccc(-c2ccnc(NCc3ccc(Cl)cc3)n2)cc1`, the Potency was 319 nM (active).

Consider `COc1cccc(-c2ccnc(NCc3ccc(Cl)cc3)n2)c1`, for which the Potency is 6810 nM (active).

With `c1cncc(CNc2ccnc(-c3ccc4cn[nH]c4c3)n2)c1`, the Potency was 1290 nM (active).

`c1cncc(CNc2nccc(-c3ccc4[nH]ncc4c3)n2)c1`: the Potency is 60 nM (active).

For `Clc1cc(Cl)cc(CNc2ncncc2-c2ccc3c(c2)OCO3)c1`, the Potency was 68.2 nM (active).

As for `Clc1ccc(CNc2nccc(-c3ccc4c(c3)OCO4)n2)cc1Cl`, the Potency is 14.4 nM (active).

With `FC(F)(F)c1cccc(Nc2nccc(-c3ccc4c(c3)OCO4)n2)c1`, the Potency is 41.7 nM (active).

`Clc1ccc(CNc2nccc(-c3ccc4cn[nH]c4c3)n2)cc1Cl`: the Potency was 123 nM (active).

On to `Brc1cc(Br)cc(CNc2nccc(-c3ccc4c(c3)OCO4)n2)c1`, for which the Potency was 9.4 nM (active).

For `Clc1ccc(CNc2ncncc2-c2ccc3c(c2)OCO3)cc1Cl`, the Potency is 526 nM (active).

As to `Clc1ccc(CNc2nccc(-c3ccc4[nH]ncc4c3)n2)cc1Cl`, the Potency was 30.3 nM (active).
